Assay results taken from PMC5540273 (PLoS ONE, 2017).

system: ABL1-nonphosphorylated; conditions: concentration: 1 μM, replicates: in singlicate; n = 1
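Note: KINOMEscan kinase panel screen.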

SMILES | %Inh [%]
Cl.c1ccc(-c2ccc3c(Nc4ccc5[nH]ccc5c4)ccnc3c2)nc1 [GW440138] | 85
Nc1n[nH]c2cnc(-c3ccccc3)cc12 [SB-642124] | 0
CN(C)Cc1ccc(-c2ccc3c(Nc4ccc(Oc5ccccn5)cc4)ccnc3c2)o1 [GW567148] | 89
CC(C)(C)c1ccc2nccc(Nc3cccc(O)c3)c2c1 [GW856795] | 86
O=c1[nH]cc(-c2ccc(N3CCOCC3)cc2)c2sc(-c3cn[nH]c3)cc12 [GSK2276055] | 0
O=C(Nc1n[nH]c2cc(-c3ccoc3)ccc12)C1CC1 [SB-738481] | 25
CC(=O)N1CCN(c2ccc(Nc3nccc(-c4sc(C(C)C)nc4-c4cccc(NS(=O)(=O)c5cccc(Cl)c5)c4)n3)cn2)CC1 [GSK1660437] | 95.8
COc1cc2c(cc1OCCN1CCNCC1)ncc1c3ccc(C#N)cc3[nH]c21 | 68
Oc1cc(Nc2ccnc3cc(I)ccc23)ccc1F [GW552771] | 99.1
COc1cccc(C2=C(Nc3ccc(Cl)c(C(=O)O)c3)C(=O)NC2=O)c1 [SB-390769] | 11
O=C(Nc1cccc(-c2nn3ccccc3c2-c2ccnc(Nc3cccc(F)c3)n2)c1)c1c(F)ccc(F)c1Cl [GSK357952] | 26
O=C(Nc1cccc(Oc2ccc3nc(NC(=O)C4CC4)cn3n2)c1)c1ccccc1C(F)(F)F | 100
CSc1cccc2c(-c3ccncn3)c(-c3ccc(F)cc3)nn12 [GW514786] | 0
